Source: PubChem BioAssay (EPA / NIEHS)
Active and inactive are the calls of the source. Rule for the calls: active = hit-call score of the fitted dose curve at least 0.9, where 1 is the maximum; inactive = score below 0.9.

What follows are compounds tested on CFLAR gene, CFLAR (gene 8837) (assay: LTEA_HepaRG_CFLAR: Life Technologies and Expression Analysis (LTEA) Assay for CFLAR gene using HepaRG (AID 2283455)). Settings: mRNA level, 48 h; actives raise or lower the signal.
Protocol: LTEA_HepaRG is a cell based, multiplexed-readout assay that uses HepaRG, a human liver cell line, with measurements taken at 48 hours after chemical dosing on a 96-well plate.LTEA_HepaRG_CFLAR is one of 102 assay component(s) measured in the LTEA HepaRG cell culture assay. It is a marker of Cell proliferation, survival, death.Data from the assay component LTEA_HepaRG_CFLAR was analyzed into 1 endpoint. This assay endpoint, LTEA_HepaRG_CFLAR, was analyzed with bidirectional fitting relative to DMSO as the negative control and baseline of activity. Using a type of inducible reporter, measures of mRNA induction for gain or loss-of-signal activity can be used to understand regulation of transcription factor activity. To generalize the intended target to other relatable targets, this assay endpoint is annotated to the cell cycle intended target family, where the subfamily is Cell proliferation, survival, death.
A total of 1060 chemcials from the ToxCast library were tested in eight-point concentration-response experiments. Cell culture and cytotoxicity assays were conducted at Thermo Fisher Scientific's Custom Services facility (Madison, WI). A single lot of human HepaRG cells (Thermo Fisher Scientific, Frederick, MD) was used for the cell culture experiments. 96-well format collagen type I coated plates of human HepaRG cells were prepared using established methods. Briefly, cryopreserved HepaRG cells were thawed, plated at a density of approximately 100,000 cells/well in HepaRG Thaw, Plate, and General Purpose media (HPRG770, Thermo Fisher Scientific), and incubated for 48 hours. 0.5% DMSO was selected as vehicle control to balance the requisite need of DMSO in HepaRG cultures to maintain differentiation (for example, baseline metabolism, proportions of hepatocytes vs. cholangiocytes), while enabling further hepatic receptor pathway activation (for example, PXR and CAR) in response to chemical exposure. 48 hours after plating, the culture medium was replaced with HepaRG Serum-Free Incudtion Media. Cells were exposed to each test chemical in duplicate and maintained in CO2 incubators for another 48 hours. Chemical plates were thawed to room temperature and 200x concentrations of treatment groups were prepared. 8-point conentration-reponse curves were made with the highest exposure at 100 uM, followed by half-log dilutions, all in 0.5% DMSO. Each test plate contained variouse controls, induction positive controls (1mM phenobarbital), cytotoxicity positive controls ([…] aflatoxin B1), vehicle controls (0.5% DMSO), and total lysis controls (0.5% DMSO). Cell morphology images were taken using an Essen IncuCyte FLR automated microscope, with six 96-well plates imaged in about 24 minutes. Images were captured and exported and JPEG files. Spent culture media was transfered to black-well plates for the LDH assay, and remaining media was sorted at -80 C for later use. Cells were treated with RLT buffer and frozen until shipped for gene expression analysis. Total RNA was isolated from the cell suspension in 75 uL of Buffer RLT (Qiagen, Germantown, MD 20874) by Quintiles/Expression Analysis (Durham, NC) using a custom isolation procedure. Total RNA from each plate well was transferred to a preamplification plate. Fluidigm's 96.96 Dynamic ArrayTM (Fluidigm, Amsterdam, the Netherlands) technology was used for gene expression analyses by quantitative reverse transcription polymerase chain reaction (qRT-PCR, performed by Quintiles/Expression Analysis, Durham, NC)89. Standard TaqManTM Assays (Applied Biosystems/ThermoFisher Scientific, Foster City, CA) were used to assess the expression of 93 genes selected based on their selectivity and sensitivity to important hepatic receptors known to be modulated by environmental chemicals; importance in human hepatocyte functionality; and hepatotoxicity. […]
With `O=c1[nH]sc2ccccc12` the outcome was “inactive”.
`Clc1ccccc1C(c1ccccc1)(c1ccccc1)n1ccnc1` was tested, and the outcome was “inactive”.
For `O=C1CCC(C2CCCCC2)CC1`, the outcome was “inactive”.
`CCCCCCCCOC(=O)c1cc(O)c(O)c(O)c1` was tested, and the outcome was “inactive”.
With `CN(C[C@@H](CC[N+]12CCC(C3CCCCC3)(CC1)CC2)c1ccc(Cl)c(Cl)c1)C(=O)c1cc(C(F)(F)F)cc(C(F)(F)F)c1` the AC50 was 50 µM (active).
In the case of `CC(C)(C)c1cc(/C=C2\SC(N)=NC2=O)cc(C(C)(C)C)c1O`, the AC50 is reported as 27.5 µM (active).
With `CC(C)(O)c1ccc(CNC(=O)c2cccnc2Oc2ccc3nonc3c2)cc1` the outcome was “inactive”.
In the case of `CC(O)CC(C)(C)O` (stereo not given), the outcome is reported as “inactive”.
For `CCO[Si](CCCNC(N)=O)(OCC)OCC`, the outcome was “inactive”.
`CC1(C)NC(=O)N(c2ccc([N+](=O)[O-])c(C(F)(F)F)c2)C1=O` was tested, and the outcome was “inactive”.
`CC[C@@H]1C[C@H](N(Cc2cc(C(F)(F)F)cc(C(F)(F)F)c2)C(C)=O)c2cc(C(F)(F)F)ccc2N1C(=O)OC(C)C` was tested, and the outcome was “inactive”.
With `CCCCCc1ccc(N)cc1` the outcome was “inactive”.
For `c1ccc2n[nH]nc2c1`, the outcome was “inactive”.
With `CCCCCCCCCCCC[N+](C)(C)C` the outcome was “inactive”.
In the case of `CCN(CC)C(=O)c1cc(S(=O)(=O)Cc2ccccc2)c(N2CCC(c3ccccc3)CC2)cc1N(CC)CCN(C)C`, the outcome is reported as “inactive”.
In the case of `Cc1cn([C@H]2C[C@H](N=[N+]=[N-])[C@@H](CO)O2)c(=O)[nH]c1=O`, the outcome is reported as “inactive”.
For `CCCCCCCCCCCO`, the outcome was “inactive”.
For `Cc1ccc(C(C)C)cc1`, the outcome was “inactive”.
`O=C(Nc1ccc(Cl)cc1)Nc1ccc(Cl)c(Cl)c1` was tested, and the outcome was “inactive”.
`Cc1c2ccccc2c(C)c2c1ccc1ccccc12` was tested, and the AC50 was 40.9 µM (active).
With `O=c1c(-c2ccc(O)cc2)coc2cc(O)cc(O)c12` the outcome was “inactive”.
In the case of `Cc1occc1C(=O)Nc1ccc(C(=O)N2CCC(F)(F)/C(=C\C(=O)N3CCC(N4CCCCC4)CC3)c3ccccc32)cc1`, the AC50 is reported as 31.2 µM (active).
In the case of `CO[C@H]1/C=C/O[C@@]2(C)Oc3c(C)c(O)c4c(O)c(c(/C=N/N5CCN(C)CC5)c(O)c4c3C2=O)NC(=O)/C(C)=C\C=C\[C@H](C)[C@H](O)[C@@H](C)[C@@H](O)[C@@H](C)[C@H](OC(C)=O)[C@@H]1C`, the outcome is reported as “inactive”.
In the case of `CC(C)(C)c1csc(-c2cc3cc(OCc4ccccc4CC(=O)O)ccc3o2)n1`, the AC50 is reported as 73.5 µM (active).
For `Cc1ccc2oc(CN(Cc3ccccc3)C(=O)Nc3c(F)cc(F)cc3F)c(-c3ccc(Cl)cc3)c2c1`, the outcome was “inactive”.
With `NCc1cccc(C2CCN(C(=O)c3ccc(C#Cc4ccccc4F)o3)CC2)c1` the AC50 was 89.9 µM (active).
For `Cc1cccc2ccccc12`, the outcome was “inactive”.
In the case of `c1ccc(C[n+]2cccc3ccccc32)cc1`, the outcome is reported as “inactive”.
`CN(C)C(=O)C1(N2CCCCC2)CCN(CC[C@@]2(c3ccc(Cl)c(Cl)c3)CN(C(=O)c3ccccc3)CCO2)CC1` was tested, and the AC50 was 61.9 µM (active).
`CC[C@H](NC(=O)c1cc(F)ccc1NS(=O)(=O)c1cccc2cccnc12)c1ccccc1` was tested, and the outcome was “inactive”.
With `Oc1ccc2ccccc2c1` the outcome was “inactive”.
For `C[C@]12CC[C@@H]3c4ccc(O)cc4CC[C@H]3[C@@H]1CCC2=O`, the outcome was “inactive”.
For `CCCCOC(=O)c1ccc(O)cc1`, the outcome was “inactive”.
For `OCCO`, the outcome was “inactive”.
`Clc1cc(Cl)c2c(c1)N=C1CCCCCN1C2` was tested, and the outcome was “inactive”.
With `Cc1oc2c(NC(=O)c3c(Cl)cccc3Cl)cccc2c1C(C)(C)O` the outcome was “inactive”.
For `CC(=O)N1CCN(c2ccc(OC[C@H]3CO[C@](Cn4ccnc4)(c4ccc(Cl)cc4Cl)O3)cc2)CC1`, the AC50 was 74.2 µM (active).
In the case of `CCCCCCCCCC(=O)O`, the outcome is reported as “inactive”.
With `O=C1c2ccccc2C(=O)N1CCc1noc(-c2ccc(CN3CCCCCC3)s2)n1` the outcome was “inactive”.
With `CC(C)(c1cc(Br)c(O)c(Br)c1)c1cc(Br)c(O)c(Br)c1` the AC50 was 71.8 µM (active).
